C diff HTS = blocks growth of Clostridium difficile. AID 1259249. actives 0.25% (n = 86,000). Clostridium difficile clinical isolate growth, OD600, 24 h; hits give low values. growth activity, negative = inhibition, % at 16 µg/mL (by protocol);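 active means mean growth activity at or below -80% and every replicate also at or below -80%; inconclusive means mean at or below -80% but some replicate above -80%; inactive means mean growth activity above -80%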;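 further: 0% = DMSO wells and -100% = levofloxacin 16 µg/mL wells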
T cruzi growth-1 = inhibitors of T. cruzi proliferation. T. cruzi beta-gal in NIH3T3, GalScreen luminescence, 90 h. inhibition, % at 8.34 µM. actives 5.9% (n = 77,000). AID 624255;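 active means mean inhibition above about 93%, with at least 55% of replicates each passing it, limit read from the data, passing the limit was not always enough; inconclusive means only one of those two conditions holds; inactive means neither condition holds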
Pf Dd2 growth = P. falciparum Dd2 growth inhibition | SYBR Green, 72 h; hits give low values | activity change, % at 10 µM | actives 2.3% (n = 94,000); in the data active means activity change below about -80%; inconclusive means no clear call, values can overlap the other calls
T cruzi growth-2 = inhibitors of T. cruzi proliferation; shares compounds with T cruzi growth-1; T. cruzi beta-gal in NIH3T3, GalScreen luminescence, 90 h; inhibition, % at 8.35 µM; actives 72% (n = 5,600); AID 651739;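 active means mean replicate inhibition above about 95% and at least 55% of replicates individually reaching it, limit read from the data; inconclusive means only one of the two criteria is met; inactive means neither criterion is met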
T cruzi growth-3 = inhibitors of T. cruzi proliferation; shares compounds with T cruzi growth-1; T. cruzi beta-gal in NIH3T3, GalScreen luminescence, 90 h; inhibition, % at 2.09 µM; actives 21% (n = 5,600); AID 651740;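 active means mean inhibition above about 95%, with at least 55% of replicates also reaching it, limit read from the data; inconclusive means meets just one of the two conditions; inactive means meets neither condition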;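 further: plate controls were neutral control median for no effect and positive control median for full effect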
3T3 cytotox = NIH/3T3 (mouse) viability loss | shares compounds with T cruzi growth-1 | NIH/3T3 viability, CellTiter-Glo ATP luminescence, 90 h | cytotoxicity (signal decrease), % at 8.35 µM | actives 14% (n = 5,600) | AID 651742;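 active means mean signal decrease across replicates above about 35% based on untreated-well scatter, with enough replicates individually passing, limit read from the data; inconclusive means no rule stated though some were filed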;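 further: 0% = median of neutral control wells and 100% = median of positive control wells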
3T3 cytotox 2 = cytotoxicity in mouse NIH/3T3 fibroblasts | inhibition, % at 24.9 µM | actives 56% (n = 5,600) | shares compounds with T cruzi growth-1 | AID 651744 | NIH/3T3 viability, CellTiter-Glo ATP luminescence, 90 h;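 active means mean loss of cell viability signal at or above a set limit, and enough replicates individually reaching it; inconclusive means meets only the mean limit or only the replicate share; inactive means meets neither condition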;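 further: 0% = median of neutral control wells and 100% = median of positive control wells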
Numbers without * were called inactive; ? = inconclusive; . = not tested or not shown; ! = not active in a repeat. Sampled rows, rich in hits. Any-hit rate of the full collection: about 6.8%.

SMILES	C diff HTS	T cruzi growth-1	Pf Dd2 growth	T cruzi growth-2	T cruzi growth-3	3T3 cytotox	3T3 cytotox 2
CCCN(C)C[C@@H]1Oc2cc(C#Cc3ccccc3)ccc2S(=O)(=O)N([C@@H](C)CO)C[C@H]1C	-0.8	26.4	-44.0	.	.	.	.
O=C(Nc1ccc2c(c1)[C@@H]1C[C@H](CC(=O)N3CCCCC3)O[C@@H](CO)[C@@H]1O2)NC1CCCCC1	-2.4	.	-7.0	.	.	.	.
Cc1cccc(S(=O)(=O)N2C[C@@H]3[C@H](c4ccccc42)[C@H](CO)N3CC2CCCC2)c1	34.7	98.4*	-20.8	104.4*	72.1	10.9	98.6*
COc1cccc(NC(=O)N(C)C[C@@H]2Oc3cc(-c4ccccc4OC)ccc3S(=O)(=O)N([C@H](C)CO)C[C@@H]2C)c1	-7.9	.	-42.0	.	.	.	.
C/C=C/c1ccc2c(c1)O[C@H](CN(C)Cc1cccnc1)[C@H](C)CN([C@@H](C)CO)S2(=O)=O	-0.5	?	2.4	75.4	-7.4	2.9	19.5
O=C(N[C@H]1C=C[C@@H](CC(=O)N2CCOCC2)O[C@@H]1CO)c1ccc2c(c1)OCO2	2.8	-16.2	7.1	.	.	.	.
CC(C)CC#Cc1ccc2c(c1)O[C@H](CN(C)CC1CCOCC1)[C@@H](C)CN([C@H](C)CO)S2(=O)=O	13.3	119.8	-59.0	.	.	.	.
C[C@@H]1CN([C@H](C)CO)C(=O)c2cc(NC(=O)C3CC3)ccc2O[C@H]1CN(C)Cc1ccc(-c2ccccc2)cc1	-6.8	61.3	-40.5	.	.	.	.
O=C(c1ccc2c(c1)OCO2)N1C[C@@H]2N[C@H](C1)C2c1ccc(-c2cncnc2)cc1 (stereo partly drawn)	-7.5	.	21.8	.	.	.	.
CC(C)CC#Cc1ccc2c(c1)O[C@@H](CN(C)Cc1ccc3c(c1)OCO3)[C@H](C)CN([C@H](C)CO)S2(=O)=O	25.6	61.3	-72.6	.	.	.	.
CC(C)NC(=O)Nc1ccc2c(c1)C(=O)N([C@@H](C)CO)C[C@@H](C)[C@H](CN(C)C(=O)Nc1ccc(F)cc1)OCCCC[C@@H](C)O2	0.6	20.1	-2.4	.	.	.	.
O=C(Nc1ccc(F)cc1)Nc1ccc2c(c1)[C@H]1C[C@H](CC(=O)N3CCOCC3)O[C@@H](CO)[C@H]1O2	2.5	8.4	-24.9	.	.	.	.
COc1ccc(S(=O)(=O)N(C)C[C@H]2OCCCC[C@@H](C)Oc3ccc(NS(=O)(=O)c4ccc(Cl)cc4)cc3C(=O)N([C@H](C)CO)C[C@@H]2C)cc1	-18.0	.	-27.7	.	.	.	.
Cc1ccc(S(=O)(=O)Nc2ccc3c(c2)C(=O)N([C@H](C)CO)C[C@H](C)[C@@H](CN(C)CC2CC2)OCCCC[C@H](C)O3)cc1	-3.5	56.5	-6.4	.	.	.	.
C[C@H](CO)N1C[C@H](C)[C@H](CN(C)S(=O)(=O)c2cccs2)Oc2ncc(C#Cc3cccc(F)c3)cc2C1=O	0.5	97.7*	-39.4	110.1*	68.7	1.5	5.0
C[C@H]1CCCCO[C@@H](CN(C)S(=O)(=O)c2cccs2)[C@@H](C)CN([C@@H](C)CO)C(=O)c2cc(NC(=O)NC3CCCCC3)ccc2O1	1.9	79.6	-58.3	.	.	.	.
COc1ccc(NC(=O)Nc2ccc3c(c2)C(=O)N([C@@H](C)CO)C[C@@H](C)[C@H](CN(C)CC2CCCCC2)OCCCC[C@@H](C)O3)cc1	3.1	?	-73.2	98.5*	59.0	15.2	103.8*
C[C@@H]1CN([C@@H](C)CO)C(=O)c2cc(NS(=O)(=O)c3cccs3)ccc2O[C@@H]1CN(C)CC1CC1	2.2	99.1*	8.3	77.0	31.9	16.7	9.6
Cc1ccccc1S(=O)(=O)N1CC[C@@H]2[C@@H](CO)Nc3ccc(-c4cccc(F)c4)cc3[C@@H]21	-0.3	97.6*	14.4	104.2*	111.6*	59.5*	105.7*
COc1ccc(S(=O)(=O)Nc2ccc3c(c2)C(=O)N([C@@H](C)CO)C[C@H](C)[C@@H](CN(C)S(=O)(=O)c2ccccc2)OCCCC[C@H](C)O3)cc1	-0.7	.	-72.1	.	.	.	.
O=C(c1ccncc1)N1CCCCN2[C@H](CO)[C@H](c3ccc(-c4ccccc4)cc3)[C@@H]2C1	-1.0	119.5*	46.0	82.5	5.6	-9.3	18.2
C[C@H](CO)N1C[C@H](C)[C@H](CN(C)S(=O)(=O)c2ccccc2)Oc2ncc(C#Cc3ccc(C(F)(F)F)cc3)cc2C1=O	8.2	91.7*	-51.1	107.4*	81.1	32.5	31.8*
C/C=C/c1ccc([C@@H]2[C@@H](CO)N3CCCCN(C(=O)Nc4ccccc4F)C[C@@H]23)cc1	5.6	55.1	-60.5	.	.	.	.
COc1ccc2c3c([nH]c2c1)[C@H](CO)N(C(=O)C1CC1)CC31CN(C(=O)c2ccncc2)C1	-6.9	.	-0.6	.	.	.	.
O=C(NC[C@@H]1[C@@H](c2ccccc2)[C@@H](CO)N1C(=O)Cc1cccnc1)C1CC1	-5.5	100.0*	-54.3	-35.5	-65.4	-15.0	-7.9
SMILES	C diff HTS	T cruzi growth-1	Pf Dd2 growth	T cruzi growth-2	T cruzi growth-3	3T3 cytotox	3T3 cytotox 2
O=C(c1cccc(F)c1)N1CCCCN2[C@@H](CO)[C@H](c3ccc(-c4ccc(F)cc4)cc3)[C@@H]2C1	47.2	105.2*	-3.6	103.0*	35.1	32.8	106.4*
O=C(C1CCCCC1)N1CC(=O)N2[C@H](CO)[C@@H](c3ccc(-c4cccnc4)cc3)[C@@H]2C1	-0.8	.	3.9	.	.	.	.
C[C@@H]1CN([C@H](C)CO)C(=O)c2cc(NS(=O)(=O)c3ccccc3)ccc2O[C@H]1CN(C)S(=O)(=O)c1ccccc1	0.0	18.2	5.9	.	.	.	.
Cc1ccc(CN(C)C[C@@H]2OCc3cnnn3CCCC(=O)N([C@H](C)CO)C[C@@H]2C)cc1	.	2.4	-20.3	.	.	.	.
CCS(=O)(=O)N1CCCCN2[C@@H](CO)[C@H](c3ccc(-c4ccccc4F)cc3)[C@@H]2C1	1.0	?	-11.4	103.7*	50.7	16.9	42.0*
N#Cc1cccc(-c2ccc3c(c2)[C@H]2[C@H](CCN2S(=O)(=O)c2ccccc2F)[C@@H](CO)N3)c1	-0.6	107.3*	18.1	?	67.1	30.0	55.2*
CN(C)Cc1cn(CC[C@@H]2CC[C@H](NS(=O)(=O)c3ccc(-c4ccccc4)cc3)[C@@H](CO)O2)nn1	.	-239.5	9.0	.	.	.	.
C[C@H](CO)N1C[C@H](C)[C@@H](CN(C)Cc2ccc(Cl)c(Cl)c2)Oc2ccc(NC(=O)CCCCCC(=O)Nc3ccccc3N)cc2CC1=O	10.0	.	-56.6	.	.	.	.
